# From PubChem BioAssay AID463173 (ICCB-Longwood Screening Facility, Harvard Medical School, 2010)
# In all, about 52,000 compounds went through this assay and about 4,300 (8.3%) were called active. What follows is part of a selection rich in actives, with near analogues and random picks from the rest. Values without a mark were called inactive. Cut-off read from the data, not from the text of the source: active = survival mostly below about 52% (no sharp cut-off); inactive = mostly above about 56%.
# System: DeltatarO mutant
# Assay: S. aureus survival, RN4220 and DeltatarO strains – OD600, teichoic acid synthesis inhibitors, primary screen (AID 463173)
# Conditions: S. aureus RN4220 wild type/DeltatarO growth, OD600, 18 h, hits give low values, screened at 18.75 µg/mL (by protocol)
row,Compound,survival
1,Cc1ccc(NC(=O)CN(CCc2ccccc2)S(=O)(=O)c2ccccc2)c(C)c1,38% (active)
2,COc1ccc(-c2nc3c(c(SCC(=O)Nc4cc(C)cc(C)c4)n2)Cc2c(CO)cnc(C)c2O3)cc1,80%
3,CCc1cccc(NC(=O)C(Cc2ccccc2)NS(=O)(=O)c2ccc3c(c2)c(=O)n(C)c(=O)n3C)c1 (stereo not given),54%
4,O=C(NCc1ccccc1)N(Cc1nc2ccccc2c(=O)[nH]1)C1CCCC1,52% (active)
5,Cc1ccccc1Oc1nc2c(c(=O)n(C)c(=O)n2C)n1Cc1ccc(Br)cc1,143%
6,O=C(Nc1ccc(F)c(Cl)c1)c1ccc2c(Cl)c3c(nc2c1)CCCC3,118%
7,CCOc1ccccc1CNS(=O)(=O)c1ccc(-c2coc(C)n2)cc1,94%
8,CC1=C(c2ccc(C)c(C)c2)S(=O)(=O)N(Cc2ccc(C(=O)NCc3ccc(C)cc3)cc2)C1=O,92%
9,COc1ccc(N(C)C(=O)c2cc3c(s2)-c2c(C)cccc2OC3)c(OC)c1,-1% (active)
10,CCOc1ccc(CNC(=O)Cn2nc(C)n3cccc3c2=O)cc1,101%
11,COc1ccc(CCNc2nc3ccccc3c3nc(-c4cccc(C)c4)nn23)cc1OC,20% (active)
12,COc1cccc(-n2c(-c3cccc(F)c3)nc3c(cnn3-c3ccc(C)cc3)c2=O)c1,76%
13,Cc1nn(C(C)C(=O)Nc2ccccc2C(F)(F)F)c(=O)c2c1sc1ccccc12 (stereo not given),107%
14,Cc1ccc2oc(C(=O)Nc3c(C(=O)Nc4cccc(Cl)c4)oc4ccccc34)cc(=O)c2c1,67%
15,Cc1ccn2c(=O)cc(CSc3nnc(C)s3)nc2c1,77%
16,Cc1ccc(-c2noc(CN(C3CCCCC3)S(=O)(=O)c3ccc(F)cc3)n2)cc1,78%
17,O=C(CCc1nc2cccnc2n1Cc1ccccc1)NCc1cccc(Cl)c1,51% (active)
18,O=C(/C=C/c1ccco1)ON1C(=O)c2ccccc2C1=O,91%
19,Cc1ccc(Cn2c(CNC(=O)c3ccccc3Br)nc3cccnc32)cc1,120%
20,Cc1cc(Br)ccc1NC(=O)CN1C(=O)c2cccnc2Sc2ccccc21,90%
21,COc1ccc(-n2ncc3c(NCCCOC(C)C)ncnc32)cc1,0% (active)
22,COc1ccc(-n2c(-c3ccc(C)cc3)cc3c2CC(C)(C)CC3=O)c(OC)c1,101%
23,CCOc1ccc(NC(=O)CSc2ncc3c(n2)-c2ccc(Cl)cc2N(Cc2ccccc2)S3(=O)=O)cc1,99%

row,Compound,survival
1,CCOc1ccccc1Nc1sc(C(=O)c2ccccc2)c(N)c1C(=O)Nc1ccccc1,102%
2,COCCCNC(=O)c1ccc2nc(Cc3ccc(OC)cc3)oc2c1,69%
3,CCN(CC)c1ccc2cc(-c3nc(-c4cccs4)no3)c(=O)oc2c1,83%
4,Cc1ccccc1-c1nc(CS(=O)CC(=O)N2CCN(c3cc(Cl)ccc3C)CC2)c(C)o1 (stereo not given),30% (active)
5,O=C(/C=C/c1ccccc1)Nc1nc2n(n1)C(c1ccc(Cl)cc1)C=C(c1ccccc1)N2 (stereo not given),38% (active)
6,O=C(Nc1ccc(F)cc1F)c1c2c(nc3ccccc13)C(=O)N(C1CCCCC1)C2,81%
7,Cc1ccccc1-c1noc(-c2ccccc2OCC(=O)Nc2cccc([N+](=O)[O-])c2)n1,51%
8,CCc1ccc(-n2c(SCC(=O)NC(C)CC)nc3n[nH]c(C)c3c2=N)cc1 (stereo not given),122%
9,CCc1cccc2sc(N3CCN(C(=O)C4CC4)CC3)nc12,94%
10,CCCCNc1cc(N2CCN(C3CCCCC3)CC2)c2noc3c2c1C(=O)c1ccccc1-3,-5% (active)
11,CC1(C)C(=O)N(CC(=O)Nc2ccc(Cl)cc2)c2ccccc21,83%
12,Cc1cccc(C(=O)Nc2nnc(S(=O)(=O)N(C)Cc3ccccc3)s2)c1,23% (active)
13,Cc1cc(C)cc(NC(=O)NCCc2c(C)nn(C)c2C)c1,64%
14,COc1ccc(-c2cc3ccc(O)c(CN4CCCC(C)C4)c3oc2=O)cc1 (stereo not given),79%
15,COc1ccc(CNC(=O)Cn2c(=O)nc(-c3ccccc3)c3ccccc32)cc1OC,89%
16,O=C(Nc1ccc(Br)cc1)c1cccc(C(=O)Nc2ccc(Br)cc2)c1,72%
17,Cc1ccc(-c2ccc(=O)n(Cc3cc(C)ccc3C)n2)cc1,57% (active)
18,O=C1CC(N2CCCC2)C(=O)N1c1ccccc1 (stereo not given),96%
19,CCN(CCCNC(=O)c1cc2c(=O)n(CC)c3ccccc3c2s1)Cc1ccccc1,101%
20,O=C(C1CCN(c2ncnc3c2nc2n3CCCCC2)CC1)N1CCN(c2cccc(Cl)c2)CC1,64%
21,Cc1cccc(N2CCN(C(=O)Cn3ncc4c3-c3ccccc3OC4)CC2)c1C,77%
22,CCCNC(=O)c1cc2n(n1)CCCN(Cc1ccc(C)cc1)C2=O,131%
23,O=C(Cn1cc(SCc2c(F)cccc2Cl)c2ccccc21)N1CCCC1,74%

row,Compound,survival
1,CCOc1ccc(NS(=O)(=O)c2ccc3c(c2)CCCN3C(=O)C2CCC2)cc1,67%
2,CC(C)Sc1ncc(Cl)c(C(=O)N(Cc2ccc(F)cc2)C2CCS(=O)(=O)C2)n1 (stereo not given),76%
3,COc1ccc(-c2c(C)nn3c(C(F)(F)F)cc(-c4ccccc4)nc23)cc1,62%
4,O=C(CN1C(=O)COc2ccc(S(=O)(=O)N3CCCCCC3)cc21)N1CCN(c2cccc(Cl)c2)CC1,95%
5,Cc1ccc(CN2C(=O)C3(SCC(=O)N3c3ccc(C)c(C)c3)c3ccccc32)cc1 (stereo not given),99%
6,CCOc1ccccc1NC(=O)Nc1ccc2nc(N3CCN(C)CC3)cc(C)c2c1,75%
7,CC(C)OCCCNC(=O)C(=O)Nc1c2c(nn1-c1ccccc1)CS(=O)(=O)C2,-5% (active)
8,COc1ccc(OC)c(CCNC(=O)CCCn2c(=O)c3cccn3c3ccc(F)cc32)c1,88%
9,CCOc1ccc(C(=O)N2CC(=O)Nc3ccc(C)cc3C2c2ccc(F)cc2)cc1OCC (stereo not given),67%
10,Cc1cccc(-c2nc3nc(C)cc(NCc4ccccc4Cl)n3n2)c1,74%
11,Cc1cc(C)nc(Nc2nc3ccccc3c(=O)[nH]2)n1,74% (active)
12,COc1ccc(-c2noc(C3CC(=O)N(c4ccc5c(c4)OCCO5)C3)n2)c(OC)c1 (stereo not given),98%
13,O=C(CSc1ccc(-c2cccs2)nn1)Nc1ccccc1,76%
14,Cn1c(=O)c2c(c3ccccc31)OC(=O)CC2c1ccc(C(F)(F)F)cc1 (stereo not given),61%
15,Cc1ccc(CCNc2ncnc3onc(-c4ccc(Cl)cc4)c23)cc1,46%
16,Cc1cccc(N(C)C(=O)C(Cc2ccccc2)NS(=O)(=O)c2cccc3nsnc23)c1 (stereo not given),74%
17,CCOC(=O)c1cnc2c(C)cccc2c1Nc1ccc(OC(C)C)cc1,2% (active)
18,COc1ccc(C(=O)NC2CC(=O)N(c3ccc4c(c3)OCCO4)C2)cc1 (stereo not given),100%
19,Cc1ccc(Cl)cc1-n1nnc(-c2nsc(NC(=O)c3ccccc3Cl)n2)c1C,6% (active)
20,O=c1n(Cc2cccc(F)c2)c2ccccc2c2nc(-c3ccccc3)nn12,33% (active)
21,Cc1cc(O)c(CN2CCN(c3ccc(F)cc3)CC2)c2oc(=O)cc(C)c12,46%
22,CC(C)c1ccc(NC(=O)c2cc(S(=O)(=O)NC3CCCCC3)ccc2F)cc1,102%
23,N#Cc1c(N2C(=O)C3C4C=CC(C4)C3C2=O)sc2c1CCCC2 (stereo not given),71%

row,Compound,survival
1,Cc1ccc(NS(=O)(=O)c2ccc3nc(-c4ccccc4)[nH]c3c2)c(Cl)c1,76%
2,Cc1ccc(N(C)C(=O)c2sc3nc4n(c(=O)c3c2C)CCCC4)cc1C,64%
3,Cc1ccc(C)c(N2CCN(C(=O)c3cccc(-n4c(C)nc5cccnc54)c3)CC2)c1,78%
4,N#C/C(=C/c1ccc(N2CCCCC2)o1)C(=O)NCCc1c[nH]c2ccccc12,76%
5,CCN(Cc1ccccc1)C(=O)c1nn(-c2ccc(OC)cc2)c(=O)c2c1c1ccccc1n2C,68%
6,CCCOC(=O)c1cccc(Nc2nc(C(=O)OCC)nc3ccccc23)c1,20% (active)
7,COc1ccc2[nH]cc(CCN=C(NC(=O)c3ccccc3F)Nc3nc(C)cc(C)n3)c2c1,99%
8,COC(=O)c1c(NC(=O)/C=C/c2ccc(OC)cc2)sc2c1CCC2,102%
9,Cc1ccc(C)c(Nc2cc(C(=O)NC3CCCC3)c3ccccc3n2)c1,87%
10,Cc1ccc(NC(=O)C2Cc3ccccc3N2C(=O)c2ccccc2)cc1Cl (stereo not given),78%
11,Cc1ccc(-c2nc3ccc(Cl)cn3c2Nc2ccccc2C)s1,107%
12,CN(C)c1ccc(CNC(=O)c2cnc3sc(N4CCCC4)nn3c2=O)cc1,67%
13,Cc1ccc2c(c1)cc1c(=O)n(CC(=O)N3CCCCC3)nc(C)n12,90%
14,Cc1ccc(OCC(=O)Nc2cccc(OCc3cc(=O)n4cccc(C)c4n3)c2)cc1C,122%
15,O=C(CN1CCCC1)N1c2ccccc2Sc2ccccc21,88%
16,Cc1ccc2onc(CC(=O)N3CCN(c4cccc(Cl)c4)CC3)c2c1,83%
17,CCOc1cc(S(=O)(=O)NCCc2c(C)[nH]c3ccc(C)cc23)ccc1Br,92%
18,Cc1cc(C)c(NC(=O)CN(c2ccccc2)S(=O)(=O)N(C)C)c(C)c1,66%
19,O=C(c1ccc2c(c1)OCO2)c1cn(Cc2ccc(F)cc2)c2ccccc2c1=O,68%
20,Cc1ccccc1NC(=S)N1CCC(NC(=O)C(C)(C)C)CC1,92%
21,COc1ccc(-c2onc(C)c2C)cc1S(=O)(=O)NCCc1ccccc1,90%
